What was measured:
Assay in all cases: DAPPL (digital affinity profiling via proximity ligation, sequencing); 10 mM Tris-HCl pH 7.5, 50 mM NaCl, 1 mM DTT, 4% glycerol, room temperature, 30 min; GST-TFs on glutathione beads, 16-mer random dsDNA library, 0.1% formaldehyde crosslink after washing; high values mean tight binding
Conditions in all cases: protein: recombinant; tags: N-terminal GST; dsDNA, one strand shown
ELK1 = molecular target: T1, ELK1 (Homo sapiens, UniProt P19419 1-428)
T1 sequence: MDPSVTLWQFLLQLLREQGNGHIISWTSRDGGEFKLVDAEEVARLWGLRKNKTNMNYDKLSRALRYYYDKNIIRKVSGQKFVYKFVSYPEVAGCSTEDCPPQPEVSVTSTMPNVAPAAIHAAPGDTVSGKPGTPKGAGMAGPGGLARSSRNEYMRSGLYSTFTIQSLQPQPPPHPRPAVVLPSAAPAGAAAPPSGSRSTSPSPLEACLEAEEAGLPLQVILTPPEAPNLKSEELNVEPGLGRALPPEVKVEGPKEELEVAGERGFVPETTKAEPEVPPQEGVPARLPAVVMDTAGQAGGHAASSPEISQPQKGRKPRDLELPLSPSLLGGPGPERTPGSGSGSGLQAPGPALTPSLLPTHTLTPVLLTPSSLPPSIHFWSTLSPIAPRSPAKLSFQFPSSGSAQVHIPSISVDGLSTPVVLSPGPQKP
Outline: (§1)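 Pools were built from human transcription factors expressed in yeast as GST fusions, captured on glutathione beads and DNA-barcoded, along with a tag-only sample. Incubation with 200 nmole of a 16-mer random double-stranded DNA library lasted 30 min at room temperature in Tris/NaCl/DTT/glycerol buffer, and was followed by washing, 0.1% formaldehyde crosslinking, proximity ligation, PCR amplification and Illumina NextSeq500 sequencing. Binding signal is the quotient of each hexamer's read frequency for a factor and its frequency for the tag-only sample.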

GABPA = molecular target: T2, GABPA (Homo sapiens, UniProt Q06546 1-454)
T2 sequence: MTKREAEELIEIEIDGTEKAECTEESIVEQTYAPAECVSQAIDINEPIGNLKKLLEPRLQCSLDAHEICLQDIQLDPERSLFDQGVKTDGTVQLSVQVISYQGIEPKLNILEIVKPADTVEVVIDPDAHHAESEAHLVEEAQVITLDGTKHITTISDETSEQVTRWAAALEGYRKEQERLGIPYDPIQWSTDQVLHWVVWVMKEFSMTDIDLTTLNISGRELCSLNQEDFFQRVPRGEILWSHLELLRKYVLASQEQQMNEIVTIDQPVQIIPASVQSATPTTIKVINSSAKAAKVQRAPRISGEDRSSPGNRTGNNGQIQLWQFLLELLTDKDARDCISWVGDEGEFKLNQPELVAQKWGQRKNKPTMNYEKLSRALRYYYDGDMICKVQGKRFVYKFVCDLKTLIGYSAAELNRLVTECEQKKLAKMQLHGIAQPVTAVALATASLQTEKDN
Outline: as §1

ERG = molecular target: T3, ERG (Homo sapiens, UniProt P11308 1-479)
T3 sequence: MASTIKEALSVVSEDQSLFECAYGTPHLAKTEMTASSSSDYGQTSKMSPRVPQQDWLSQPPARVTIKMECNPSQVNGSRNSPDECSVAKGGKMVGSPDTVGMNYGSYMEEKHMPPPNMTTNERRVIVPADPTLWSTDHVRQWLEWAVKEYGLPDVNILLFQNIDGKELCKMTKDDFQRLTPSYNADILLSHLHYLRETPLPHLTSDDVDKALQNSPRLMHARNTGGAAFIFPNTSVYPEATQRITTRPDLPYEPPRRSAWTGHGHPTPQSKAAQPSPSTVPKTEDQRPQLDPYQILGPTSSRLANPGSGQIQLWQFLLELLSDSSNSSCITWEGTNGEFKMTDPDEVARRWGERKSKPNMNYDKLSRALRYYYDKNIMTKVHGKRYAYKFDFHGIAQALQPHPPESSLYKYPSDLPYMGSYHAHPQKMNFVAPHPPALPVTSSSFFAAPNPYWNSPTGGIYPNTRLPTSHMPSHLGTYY
Outline: as §1

ELF1 = ELF1 (Homo sapiens, UniProt P32519 1-619)
Outline: as §1

SPI1 = SPI1 (Homo sapiens, UniProt P17947 1-270)
Outline: as §1

SPIB = SPIB (Homo sapiens, UniProt Q01892 1-262)
Outline: as §1

FEV = molecular target: T4, FEV (Homo sapiens, UniProt Q99581 1-238)
T4 sequence: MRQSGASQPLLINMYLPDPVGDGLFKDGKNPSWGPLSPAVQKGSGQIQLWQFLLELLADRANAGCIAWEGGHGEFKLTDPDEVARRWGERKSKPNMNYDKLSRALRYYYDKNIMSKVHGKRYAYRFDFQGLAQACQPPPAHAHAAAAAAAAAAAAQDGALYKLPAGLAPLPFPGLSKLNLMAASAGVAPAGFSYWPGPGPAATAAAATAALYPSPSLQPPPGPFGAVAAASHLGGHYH
Outline: as §1

ETV5 = ETV5 (Homo sapiens, UniProt P41161 1-510)
Outline: as §1

ELF4 = ELF4 (Homo sapiens, UniProt Q99607 1-663)
Outline: as §1

ELK4 = molecular target: T5, ELK4 (Homo sapiens, UniProt P28324-2 1-405)
T5 sequence: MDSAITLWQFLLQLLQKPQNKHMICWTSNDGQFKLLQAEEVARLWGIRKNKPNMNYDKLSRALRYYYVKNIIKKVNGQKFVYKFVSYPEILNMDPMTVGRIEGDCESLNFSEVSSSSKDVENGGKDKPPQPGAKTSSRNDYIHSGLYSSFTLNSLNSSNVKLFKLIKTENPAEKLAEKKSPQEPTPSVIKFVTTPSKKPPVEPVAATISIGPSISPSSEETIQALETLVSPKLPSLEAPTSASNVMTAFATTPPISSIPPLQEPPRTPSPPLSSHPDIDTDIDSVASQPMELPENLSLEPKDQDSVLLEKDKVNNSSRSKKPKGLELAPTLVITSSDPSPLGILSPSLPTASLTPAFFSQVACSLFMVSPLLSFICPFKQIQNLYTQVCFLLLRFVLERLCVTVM
Outline: as §1

ELF3 = molecular target: T6, ELF3 (Homo sapiens, UniProt P78545 1-371)
T6 sequence: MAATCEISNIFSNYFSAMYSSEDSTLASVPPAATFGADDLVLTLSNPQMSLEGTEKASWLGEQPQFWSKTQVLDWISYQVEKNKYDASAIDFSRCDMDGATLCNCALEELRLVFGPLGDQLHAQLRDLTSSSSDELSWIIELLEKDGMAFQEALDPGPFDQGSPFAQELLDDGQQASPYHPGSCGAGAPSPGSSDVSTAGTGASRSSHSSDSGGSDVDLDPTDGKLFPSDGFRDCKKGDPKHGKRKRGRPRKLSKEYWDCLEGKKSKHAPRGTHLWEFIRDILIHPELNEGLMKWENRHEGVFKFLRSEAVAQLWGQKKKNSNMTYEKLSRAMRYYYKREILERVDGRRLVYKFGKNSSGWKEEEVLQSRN
Outline: as §1

ETV1 = ETV1 (Homo sapiens, UniProt P50549 1-477)
Outline: as §1

ERF = molecular target: T7, ERF (Homo sapiens, UniProt P50548 1-548)
T7 sequence: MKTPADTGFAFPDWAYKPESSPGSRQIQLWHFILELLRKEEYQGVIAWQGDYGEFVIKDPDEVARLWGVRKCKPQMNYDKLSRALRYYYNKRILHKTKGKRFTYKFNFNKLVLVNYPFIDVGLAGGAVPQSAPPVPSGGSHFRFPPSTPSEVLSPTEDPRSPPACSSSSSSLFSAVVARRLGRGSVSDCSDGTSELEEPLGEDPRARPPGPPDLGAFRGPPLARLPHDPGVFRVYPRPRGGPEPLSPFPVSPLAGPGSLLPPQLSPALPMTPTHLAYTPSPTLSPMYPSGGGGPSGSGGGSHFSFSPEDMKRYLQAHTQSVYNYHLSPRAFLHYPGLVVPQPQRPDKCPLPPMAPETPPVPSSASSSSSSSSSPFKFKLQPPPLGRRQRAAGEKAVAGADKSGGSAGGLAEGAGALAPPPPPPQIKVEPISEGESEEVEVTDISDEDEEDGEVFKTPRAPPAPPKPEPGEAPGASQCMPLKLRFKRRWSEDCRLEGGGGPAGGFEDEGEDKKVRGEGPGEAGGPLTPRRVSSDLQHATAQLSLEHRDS
Outline: as §1

ETV3L = molecular target: T8, ETV3L (Homo sapiens, UniProt Q6ZN32 1-361)
T8 sequence: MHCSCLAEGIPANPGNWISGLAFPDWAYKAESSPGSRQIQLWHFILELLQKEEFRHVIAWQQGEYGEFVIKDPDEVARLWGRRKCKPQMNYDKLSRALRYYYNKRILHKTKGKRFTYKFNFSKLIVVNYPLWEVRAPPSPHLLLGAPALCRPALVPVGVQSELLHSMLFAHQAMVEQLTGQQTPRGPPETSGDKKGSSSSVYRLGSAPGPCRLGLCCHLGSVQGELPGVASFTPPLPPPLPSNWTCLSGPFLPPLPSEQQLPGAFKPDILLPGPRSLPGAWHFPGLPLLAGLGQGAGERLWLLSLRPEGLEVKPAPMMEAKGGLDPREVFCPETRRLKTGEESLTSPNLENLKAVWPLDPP
Outline: as §1

ETS2 = molecular target: T9, ETS2 (Homo sapiens, UniProt P15036 1-469)
T9 sequence: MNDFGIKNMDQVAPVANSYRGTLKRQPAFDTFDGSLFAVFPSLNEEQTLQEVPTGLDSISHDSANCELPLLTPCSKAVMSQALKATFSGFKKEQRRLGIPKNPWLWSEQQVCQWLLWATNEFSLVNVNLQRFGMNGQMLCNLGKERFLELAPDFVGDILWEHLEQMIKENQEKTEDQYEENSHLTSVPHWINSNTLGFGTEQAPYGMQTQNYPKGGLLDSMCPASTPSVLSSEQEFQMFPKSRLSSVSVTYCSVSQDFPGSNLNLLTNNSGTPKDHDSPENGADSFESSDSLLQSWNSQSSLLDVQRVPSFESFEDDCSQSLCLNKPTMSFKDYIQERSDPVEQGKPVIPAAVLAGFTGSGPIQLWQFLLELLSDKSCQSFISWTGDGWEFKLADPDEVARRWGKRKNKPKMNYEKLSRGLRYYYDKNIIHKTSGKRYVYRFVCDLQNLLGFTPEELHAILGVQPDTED
Outline: as §1

SPDEF = molecular target: T10, SPDEF (Homo sapiens, UniProt O95238 1-335)
T10 sequence: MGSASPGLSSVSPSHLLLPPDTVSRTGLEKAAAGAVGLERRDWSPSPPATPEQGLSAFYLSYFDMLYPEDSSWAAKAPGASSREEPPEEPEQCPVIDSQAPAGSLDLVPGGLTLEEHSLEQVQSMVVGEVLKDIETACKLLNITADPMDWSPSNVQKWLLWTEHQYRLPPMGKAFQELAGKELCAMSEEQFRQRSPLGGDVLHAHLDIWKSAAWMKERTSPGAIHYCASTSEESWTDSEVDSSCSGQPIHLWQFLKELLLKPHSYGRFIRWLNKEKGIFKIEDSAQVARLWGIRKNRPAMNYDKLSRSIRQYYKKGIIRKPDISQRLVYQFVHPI
Outline: as §1

ETV7 = molecular target: T11, ETV7 (Homo sapiens, UniProt Q9Y603 1-341)
T11 sequence: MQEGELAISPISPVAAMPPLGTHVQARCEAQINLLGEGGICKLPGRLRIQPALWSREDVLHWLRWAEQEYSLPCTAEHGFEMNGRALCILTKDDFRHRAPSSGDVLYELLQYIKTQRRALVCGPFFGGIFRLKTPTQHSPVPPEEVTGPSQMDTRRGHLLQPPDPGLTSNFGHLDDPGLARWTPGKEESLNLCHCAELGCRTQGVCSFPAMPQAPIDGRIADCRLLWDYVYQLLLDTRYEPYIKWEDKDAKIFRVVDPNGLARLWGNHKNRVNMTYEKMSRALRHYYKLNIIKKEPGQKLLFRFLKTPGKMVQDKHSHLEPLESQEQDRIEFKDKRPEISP
Outline: as §1

ETV3 = molecular target: T12, ETV3 (Homo sapiens, UniProt P41162-2 1-143)
T12 sequence: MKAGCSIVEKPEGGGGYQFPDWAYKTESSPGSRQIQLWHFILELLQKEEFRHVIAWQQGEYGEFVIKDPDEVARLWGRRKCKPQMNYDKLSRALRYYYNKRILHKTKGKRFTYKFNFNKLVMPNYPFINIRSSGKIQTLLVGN
Outline: as §1

ETV6 = ETV6 (Homo sapiens, UniProt P41212 1-452)
Outline: as §1

Sequence of ELF4 (Q99607 whole entry): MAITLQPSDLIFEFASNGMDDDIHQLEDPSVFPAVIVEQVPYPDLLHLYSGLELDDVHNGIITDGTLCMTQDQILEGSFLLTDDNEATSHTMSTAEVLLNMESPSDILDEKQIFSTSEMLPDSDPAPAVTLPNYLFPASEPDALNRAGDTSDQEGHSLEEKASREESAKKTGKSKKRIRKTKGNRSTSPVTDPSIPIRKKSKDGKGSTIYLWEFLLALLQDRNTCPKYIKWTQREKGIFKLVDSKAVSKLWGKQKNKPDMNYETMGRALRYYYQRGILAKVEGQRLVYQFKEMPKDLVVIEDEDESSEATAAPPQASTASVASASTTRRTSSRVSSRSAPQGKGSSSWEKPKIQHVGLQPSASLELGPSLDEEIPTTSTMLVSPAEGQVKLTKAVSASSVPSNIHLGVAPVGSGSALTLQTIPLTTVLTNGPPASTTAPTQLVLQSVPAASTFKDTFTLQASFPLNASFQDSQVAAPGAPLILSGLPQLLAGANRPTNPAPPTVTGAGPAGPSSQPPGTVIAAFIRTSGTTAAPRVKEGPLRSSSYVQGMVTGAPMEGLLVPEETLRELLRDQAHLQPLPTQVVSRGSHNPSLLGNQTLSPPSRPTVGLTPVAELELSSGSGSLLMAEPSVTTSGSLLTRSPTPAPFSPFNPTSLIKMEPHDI
Sequence of ELF1 (P32519 whole entry): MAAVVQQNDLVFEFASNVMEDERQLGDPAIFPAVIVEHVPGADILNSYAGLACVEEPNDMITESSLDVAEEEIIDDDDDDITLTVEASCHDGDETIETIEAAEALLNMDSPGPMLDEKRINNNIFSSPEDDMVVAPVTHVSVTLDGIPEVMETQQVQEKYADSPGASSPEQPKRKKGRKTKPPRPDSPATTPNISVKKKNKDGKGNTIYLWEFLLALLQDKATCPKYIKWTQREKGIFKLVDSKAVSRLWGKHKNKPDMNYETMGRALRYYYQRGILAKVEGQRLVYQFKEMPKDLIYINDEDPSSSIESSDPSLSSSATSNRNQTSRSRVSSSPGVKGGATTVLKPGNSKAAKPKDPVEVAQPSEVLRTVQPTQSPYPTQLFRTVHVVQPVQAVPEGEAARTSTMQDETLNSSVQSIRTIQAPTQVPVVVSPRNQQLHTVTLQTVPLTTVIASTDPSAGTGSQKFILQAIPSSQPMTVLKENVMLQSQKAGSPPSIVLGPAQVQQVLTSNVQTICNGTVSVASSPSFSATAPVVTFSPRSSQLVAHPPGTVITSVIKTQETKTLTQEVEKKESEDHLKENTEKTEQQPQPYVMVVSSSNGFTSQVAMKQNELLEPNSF
Sequence of ETV1 (P50549 whole entry): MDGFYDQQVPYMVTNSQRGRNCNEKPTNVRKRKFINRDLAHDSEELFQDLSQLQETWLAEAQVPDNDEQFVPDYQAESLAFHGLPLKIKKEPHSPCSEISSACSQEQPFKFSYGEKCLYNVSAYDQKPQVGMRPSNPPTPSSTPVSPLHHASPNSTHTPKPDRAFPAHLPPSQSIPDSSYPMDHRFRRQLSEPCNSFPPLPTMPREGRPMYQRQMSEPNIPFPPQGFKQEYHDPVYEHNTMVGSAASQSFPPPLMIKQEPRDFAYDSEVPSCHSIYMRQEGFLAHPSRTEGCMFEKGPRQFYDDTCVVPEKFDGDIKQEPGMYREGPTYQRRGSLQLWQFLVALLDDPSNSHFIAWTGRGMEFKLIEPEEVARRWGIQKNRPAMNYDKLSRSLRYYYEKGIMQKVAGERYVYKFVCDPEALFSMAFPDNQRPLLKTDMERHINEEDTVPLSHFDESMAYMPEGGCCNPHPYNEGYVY
Sequence of SPIB (Q01892 whole entry): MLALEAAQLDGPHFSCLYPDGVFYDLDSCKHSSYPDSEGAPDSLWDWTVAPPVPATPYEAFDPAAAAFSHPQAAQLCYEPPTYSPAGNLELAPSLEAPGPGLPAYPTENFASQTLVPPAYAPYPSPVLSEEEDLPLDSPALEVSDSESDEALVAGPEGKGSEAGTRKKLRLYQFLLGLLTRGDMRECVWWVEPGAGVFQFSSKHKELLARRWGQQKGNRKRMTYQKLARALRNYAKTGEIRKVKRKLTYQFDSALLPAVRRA
Sequence of ETV5 (P41161 whole entry): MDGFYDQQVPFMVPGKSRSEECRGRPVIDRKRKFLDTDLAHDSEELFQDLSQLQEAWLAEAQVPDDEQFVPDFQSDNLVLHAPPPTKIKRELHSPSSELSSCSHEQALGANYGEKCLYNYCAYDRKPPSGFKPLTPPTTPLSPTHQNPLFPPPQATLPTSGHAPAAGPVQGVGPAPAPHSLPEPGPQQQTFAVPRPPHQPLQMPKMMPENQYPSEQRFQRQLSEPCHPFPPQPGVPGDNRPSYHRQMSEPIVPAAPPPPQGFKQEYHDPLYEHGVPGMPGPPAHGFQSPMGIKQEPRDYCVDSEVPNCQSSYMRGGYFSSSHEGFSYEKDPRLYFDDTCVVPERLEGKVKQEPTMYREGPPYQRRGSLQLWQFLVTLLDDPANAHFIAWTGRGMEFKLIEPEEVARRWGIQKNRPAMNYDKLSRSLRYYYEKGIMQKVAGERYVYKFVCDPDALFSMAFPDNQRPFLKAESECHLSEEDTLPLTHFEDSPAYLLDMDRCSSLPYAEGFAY
Sequence of ETV6 (P41212 whole entry): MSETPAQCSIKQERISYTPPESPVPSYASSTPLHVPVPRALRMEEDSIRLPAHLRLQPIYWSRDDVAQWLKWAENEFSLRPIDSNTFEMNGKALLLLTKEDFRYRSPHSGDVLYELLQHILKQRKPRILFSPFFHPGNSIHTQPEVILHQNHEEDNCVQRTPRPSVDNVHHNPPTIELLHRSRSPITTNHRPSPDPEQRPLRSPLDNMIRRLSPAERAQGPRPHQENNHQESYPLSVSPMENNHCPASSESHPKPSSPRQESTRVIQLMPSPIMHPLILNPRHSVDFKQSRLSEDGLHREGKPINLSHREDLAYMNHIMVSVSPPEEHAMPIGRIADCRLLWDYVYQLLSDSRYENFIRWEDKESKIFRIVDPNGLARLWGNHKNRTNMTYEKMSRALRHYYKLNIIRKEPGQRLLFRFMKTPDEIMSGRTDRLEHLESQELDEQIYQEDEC

ATCAAA
binding signal (ELK1): 1.05 fold enrichment (6-mer frequency, TF over GST control) | binding signal (GABPA): 1.13 fold enrichment (6-mer frequency, TF over GST control) | binding signal (ERG): 1.11 fold enrichment (6-mer frequency, TF over GST control) | binding signal (ELF1): 1.07 fold enrichment (6-mer frequency, TF over GST control) | binding signal (SPI1): 1.06 fold enrichment (6-mer frequency, TF over GST control) | binding signal (SPIB): 1.02 fold enrichment (6-mer frequency, TF over GST control) | binding signal (FEV): 1.03 fold enrichment (6-mer frequency, TF over GST control) | binding signal (ETV5): 1.06 fold enrichment (6-mer frequency, TF over GST control) | binding signal (ELF4): 1.12 fold enrichment (6-mer frequency, TF over GST control) | binding signal (ELK4): 1.1 fold enrichment (6-mer frequency, TF over GST control) | binding signal (ELF3): 1.04 fold enrichment (6-mer frequency, TF over GST control) | binding signal (ETV1): 1.15 fold enrichment (6-mer frequency, TF over GST control) | binding signal (ERF): 1.08 fold enrichment (6-mer frequency, TF over GST control) | binding signal (ETV3L): 1.08 fold enrichment (6-mer frequency, TF over GST control) | binding signal (ETS2): 1.07 fold enrichment (6-mer frequency, TF over GST control) | binding signal (SPDEF): 1.06 fold enrichment (6-mer frequency, TF over GST control) | binding signal (ETV7): 1.1 fold enrichment (6-mer frequency, TF over GST control) | binding signal (ETV3): 1.01 fold enrichment (6-mer frequency, TF over GST control) | binding signal (ETV6): 1.07 fold enrichment (6-mer frequency, TF over GST control)

Reference: paper PMC7862700, “An all-to-all approach to the identification of sequence-specific readers for epigenetic DNA modifications on cytosine”
